Among all 1,400 compounds or so, about 560 (40%) were called active. The set was probably picked from earlier hits. The list shows a part of the results. A number with no mark means an inactive call.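 Rule for the calls: active = mean inhibition over duplicate tests at 10 µM above 50%; inactive = the rest.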

This assay is described as follows: ASC/caspase-1 reporter retest in S. cerevisiae at one dose, specificity check for NALP1 project (AID 488857). Particulars: S. cerevisiae ASC/Caspase-1, beta-galactosidase luminescence, 24 h; at 10 µM; active compounds read high.
In general, inhibition refers to the change of the read-out against control, counted positive when it falls. In the case of `Cc1cc(NC(=O)/C=C/c2ccccc2Cl)no1`, the inhibition is 51.1% (active).

For `O=C(Nc1ccc2c(c1)CCC2)c1ccccc1`, the inhibition is 71.7% (active).

For the compound `C/C(=N\N1CCN(c2ccc(Cl)cc2)CC1)c1ccco1`, the inhibition was 36.9%.

For the compound `Cc1ccc(NC(=O)CNc2ccc(OC(C)C)cc2)cc1`, the inhibition was 39.6%.

As for `CSc1ccccc1NC(=O)Nc1ccccc1Cl`, the inhibition was 49.8%.

Consider `CCCc1ccc(-c2c(C)sc(N)c2C#N)cc1`, for which the inhibition was 51.2% (active).

For the compound `c1ccc(-c2nc3cc4ccccc4cc3[nH]2)nc1`, the inhibition was 84.5% (active).

On to `O=C(O)c1cccnc1C(=O)N1CCc2c([nH]c3ccccc23)C1C(F)(F)F` (stereo not given), for which the inhibition was 18.5%.

As for `CCSc1nnc(-c2ccncc2)n1Cc1ccccc1`, the inhibition was 23.7%.

Consider `CCOC(=O)C1=Nc2ccccc2C1=[N+]=[N-]`, for which the inhibition was 46%.

Take `CCc1ccc(OCCNC(=O)OCc2ccccc2)cc1`: the inhibition is 57.6% (active).

Turning to `Cc1cc(SC#N)cc(C)c1NC(=O)CCl`, the inhibition is 25.8%.

For `COC(=O)c1cccc(NC(=O)/C=C/c2ccc3c(c2)OCO3)c1`, the inhibition is 77.6% (active).

Take `c1ccc2cc(CSCc3nc4ccccc4[nH]3)ccc2c1`: the inhibition was 71.4% (active).

For the compound `Cc1[nH][nH]c(=O)c1C(c1c(C)[nH][nH]c1=O)c1cn(Cc2ccc(Cl)c(Cl)c2)c2ccccc12`, the inhibition is 61.2% (active).

`CCOc1oc(-c2ccc(OC)cc2)nc1C(F)(F)F`: the inhibition was 40.6%.

As for `CC(=O)NS(=O)(=O)c1ccc(NC(=O)CSc2ccccc2)cc1`, the inhibition is 18.9%.

Regarding `COc1ccccc1/C=N\N=C(\N)c1ccccn1`, the inhibition is 48.5%.

With `COc1ccc(-c2csc(N3C(=O)C4C5c6ccccc6C(c6ccccc65)[C@@H]4C3=O)n2)cc1` (stereo not given in full), the inhibition is 34.7%.

Turning to `CCCC(CCC)c1nc2ccncc2[nH]1`, the inhibition is 39.7%.

As to `C=CCc1ccc(OCCCOc2ccc(C)cc2OC)c(OC)c1`, the inhibition was 31.8%.

For `O=C1OC(/C=C/c2ccc(Cl)cc2)=NC/1=C/c1ccco1`, the inhibition was 39.5%.

For `CCOc1nc(N2CCOCC2)nc(N2CCOCC2)n1`, the inhibition was 43.6%.

As to `COc1cccc(NC2=C(Cl)C(=O)OC2OC(=O)c2ccco2)c1` (stereo not given), the inhibition is 38.3%.

As for `C/C(=N\N(C)C)C1=C(O)c2ccccc2C1=O`, the inhibition was 32.5%.

Regarding `O=C(COC(=O)c1ccc(-c2ccc([N+](=O)[O-])cc2)o1)NC(=O)NC1CCCCC1`, the inhibition is 46.6%.

Turning to `COC(=O)c1cc(=O)n(-c2ccc(F)cc2)c(=Nc2ccc(F)cc2)s1`, the inhibition is 39.8%.

As to `O=C1/C(=C/c2ccccc2)CCCc2ccccc21`, the inhibition was 72.1% (active).

Turning to `O=C(Oc1ccc(/C=N/NC(=O)c2ccccc2O)cc1)c1ccccc1`, the inhibition is 34.4%.

Consider `C=C(C(=O)c1ccccc1)C(C)C(=C)C(=O)c1ccccc1`, for which the inhibition was 59.5% (active).

Take `CCCCCCC(=O)N(O)C1CC(=O)N(Cc2ccccc2)C1=O` (stereo not given): the inhibition was 27.9%.

Consider `O=C(O)c1ccccc1SC1CC(=O)N(c2ccccc2)C1=O` (stereo not given), for which the inhibition was 34.5%.

For `Cn1cccc1/C=N/N1CCN(Cc2ccc(Cl)cc2)CC1`, the inhibition is 51.9% (active).

With `O=C(c1cccc(F)c1)N1CCN(c2cc(N3CCCCC3)c(F)cc2[N+](=O)[O-])CC1`, the inhibition was 49.4%.

In the case of `COc1ccc(/C=N\NC(=O)c2cc(OCC(F)(F)F)ccc2OCC(F)(F)F)cc1`, the inhibition is 27.6%.

Regarding `COc1cc(NC(=O)c2cccs2)cc(OC)c1`, the inhibition was 82% (active).

For `CCOc1ccccc1C(=O)Nc1cnn(Cc2ccc(F)cc2)c1`, the inhibition was 61.2% (active).

As to `Cc1cccc(C(=O)NCc2ccc(S(N)(=O)=O)cc2)c1[N+](=O)[O-]`, the inhibition is 30.2%.

As for `COn1c2c(c3c4nonc4ccc31)CCCC2`, the inhibition is 31.4%.

For `CC(C)NC(=O)CCCOc1ccc(Cl)cc1Cl`, the inhibition was 48.5%.

Take `O=C(c1ccccc1)c1c2c(cc3sc4ccccc4[n+]13)-c1cccc3cccc-2c13`: the inhibition is 46.8%.

Regarding `COc1ccccc1N1CCN(CCCCOc2cccc3ccccc23)CC1`, the inhibition was 63.3% (active).

`C=CCSc1nsc(NC(=O)Nc2ccc(F)cc2)n1`: the inhibition was 98.9% (active).

As for `N#CC1(C#N)CC(C=O)=C(N)C1(C#N)CC(=O)C12CC3CC(CC(C3)C1)C2` (stereo not given), the inhibition is 35.1%.

Turning to `COC(=O)Nc1nc(C)c(C(=O)c2ccccc2)s1`, the inhibition was 47.8%.

For the compound `CCCc1nn(C)c(C(=O)Nc2cccc(C)c2)c1Cl`, the inhibition is 65.5% (active).

As for `C=CCc1cccc(/C=N/c2nc3ccccc3n2CC)c1O`, the inhibition is 31.1%.

On to `COCC(=O)n1nc(-c2ccc(Cl)cc2)nc1NCc1ccc(F)cc1`, for which the inhibition is 36.2%.

With `Cc1cc(C=C2C(=O)c3ccccc3C2=O)c(C)n1C`, the inhibition is 37.7%.

As for `CS(=O)(=O)N(CC(=O)Nc1ccccc1Sc1ccccc1)C1CCCCC1`, the inhibition is 19.4%.

On to `O=S(=O)(Nc1cccnc1)c1cccs1`, for which the inhibition was 25.8%.

On to `CCCNCC1COc2ccccc2O1` (stereo not given), for which the inhibition was 37.9%.

Consider `C1CCC(C(CC2CCCCN2)C2CCCCC2)CC1` (stereo not given), for which the inhibition is 39.9%.

For the compound `C=C(C)C1CC=C(C)/C(=N/NC(=O)c2ccoc2C)C1` (stereo not given), the inhibition was 36.6%.

In the case of `O=[N+]([O-])c1ccc(/C=N/NS(=O)(=O)c2ccc(Cl)cc2)o1`, the inhibition was 23.6%.

Consider `O=C(CN1CCN(c2ccccc2)CC1)Nc1ccc2c(c1)CCC2`, for which the inhibition was 21.1%.

For the compound `Cc1ccc(Oc2ccccc2/C=N/O)cc1`, the inhibition was 51.9% (active).

Take `C(=C\c1nc(N2CCCCCC2)c2ccccc2n1)/c1ccccc1`: the inhibition was 85.2% (active).

As for `O=C1CN(c2nnnn2-c2ccccc2)CCN1`, the inhibition was 40.9%.

Regarding `O=C1c2ccccc2C(=O)c2c1ncn2-c1ccccc1`, the inhibition was 45.6%.

As for `CS/C(=N\S(=O)(=O)c1cccs1)Nc1ccc(Br)cc1F`, the inhibition is 68.3% (active).

Regarding `COc1ccc(S(=O)(=O)N(CC(=O)N2CCOCC2)Cc2ccccc2)cc1C`, the inhibition is 40.5%.

On to `CC(OC(=O)CC(NC(=O)c1ccccc1Cl)c1ccccc1)C(=O)Nc1cccc(Cl)c1Cl` (stereo not given), for which the inhibition is 34.5%.

For the compound `CN(C)c1ccc(N/C=C/C(=O)c2ccccc2)cc1`, the inhibition is 62.9% (active).

On to `Nc1nc2ccc(Oc3ccccc3)cc2s1`, for which the inhibition was 96.2% (active).

The values are drawn from PubChem BioAssay AID488857 (Sanford-Burnham Center for Chemical Genomics, 2010).
